Assay outcomes from PubChem BioAssay.
This excerpt belongs to a sample that is enriched for hits.
Cycloheximide cs: affects cycloheximide protein synthesis inhibition readout, counter-screen | cell reporter, cycloheximide protein synthesis inhibition counterscreen | max response, % | 300,000 compounds, 12% hits; in the data active = max response mostly above about 13%, no sharp cut-off; inactive = mostly below about 14%; note: read at 38.3 µM for the half of the compounds with a filed dose; 0% is about no effect
LASV entry inh: inhibitors of Lassa virus binding or cell entry; Lassa virus pseudotype entry inhibition, cell reporter; Potency, µM (highest dose often 37.9 µM), for inactives: at the top dose activity change, negative = inhibition, usual class: inhibitors; 300,000 compounds, 1.2% hits; AID 540256; calls by dose curve; tested in HEK293 cells; note: potency is the fitted concentration of half-maximal effect; % is set by controls: 0 for no effect and ±100 for the full control effect; nearly all actives have a fitted effect of over 50% in size
Marburg entry inh: Marburg virus entry inhibition; Marburg virus pseudotyped entry inhibition, cell reporter; Potency, µM (titrated, usually from 37.8 µM), inactives show top-dose activity change, negative = inhibition, usual class: inhibitors; 300,000 compounds, 1.8% hits; calls by dose curve; tested in HEK293 cells; note: potency is the fitted concentration of half-maximal effect; % is set by controls: 0 for no effect and ±100 for the full control effect
VACV Venus inh: inhibitors of vaccinia virus (Venus reporter). Vaccinia virus Venus reporter expression, fluorescence. Potency, µM (series often up to 36.5 µM), without a hit: at the highest dose activity change, negative = inhibition, hits mostly inhibitors. 330,000 compounds, 0.46% hits; calls by dose curve; tested in A549 cells; note: potency is the fitted concentration of half-maximal effect; % is set by controls: 0 for no effect and ±100 for the full control effect; nearly all actives have a fitted effect of over 30% in size
Shiga inhibitor: Shiga toxin inhibition. Vero cells, Shiga toxin protein synthesis inhibition reporter. inhibition, % at 38.7 µM. 290,000 compounds, 9.2% hits. AID 2315; in the data active = inhibition mostly above about 28%, no sharp cut-off; inactive = mostly below about 43%; note: 0% is about no effect
Vaccinia mCherry: vaccinia inhibition (mCherry reporter); Vaccinia virus mCherry reporter infection, fluorescence; Potency, µM (highest dose often 36.5 µM), inactives show at the top dose activity change, negative = inhibition, usual class: inhibitors; 310,000 compounds, 0.63% hits; AID 720579; calls by dose curve; tested in A549 cells; note: potency is the fitted concentration of half-maximal effect; % is set by controls: 0 for no effect and ±100 for the full control effect; nearly all actives have a fitted effect of over 35% in size
Starred values were filed as active, the others as inactive; i = inactive; ? = inconclusive; . = no result shown; [ ] = dose if it differs, or a comment.

SMILES | Cycloheximide cs | LASV entry inh | Marburg entry inh | VACV Venus inh | Shiga inhibitor | Vaccinia mCherry
Cc1ccc(-n2[nH]c3c4c(ccc3c2=O)C(=O)c2ccccc2C4=O)cc1 | -1.4 | 6.3% | ? | 6.8% | -15.5 | -6.4%
CCOC(=O)/C(C#N)=C1/C=C(C)NC(c2ccccc2O)=N1 | -3.8 | ? | ? | 10µM* | -5.6 | ?
Cc1ccc(CNC(=O)CN2CCN(Cc3ccc(F)cc3)C2=O)cc1 | . | -0.8%[46.1 µM] | -3.5%[46.1 µM] | -4.9% | . | -4.9%
C=C1C(=O)OC2C1CCC(C)=C1C(=O)C3OC3(C)C12 (stereo not drawn) | . | . | . | ? | . | 11.2µM*
COc1ccc2nc(NC(=O)c3ccc4ncsc4c3)sc2c1 | 56.4* | . | . | ? | 70.0* | -11.7%
Cc1ccc(OCCCn2c(-c3ccc(Cl)cc3)nc3ccccc3c2=O)cc1C | . | -11.1%[46.1 µM] | -3.4%[46.1 µM] | 3.9% | . | -6.8%
O=C(COc1ccccc1)NNc1nc2ccccc2s1 | 33.8* | . | . | . | 63.4* | .
Cc1ccc2c(c1)C(c1ccncc1)=NNC(c1ccc(C(C)C)cc1)=N2 | 6.8 | . | 8.5% | . | 32.0* | .
CCOC(=O)c1cnc2c(C(=O)OCC)cnn2c1N | 13.3 | 2.3% | 18.0% | -21.5% | 21.9 | -18.5%
Clc1ccc(CSc2nc3ncccc3[nH]2)cc1 | . | . | ? | -6.2% | . | 5.4%
O=C(Nc1ccc2c(c1)OCO2)C1CCCN(S(=O)(=O)Cc2ccccc2)C1 (stereo not drawn) | 1.4 | 9.8% | 12.7% | -18.3% | -5.9 | -3.1%
COc1ccc(/C=N/NC(=O)c2ccco2)cc1OCc1ccccc1 | 19.2* | 21.2% | ? | -7.6% | 42.5* | -8.7%
O=C(c1ccco1)N1CCN(C(=O)c2cc(-c3ccncc3)nc3ccc(Br)cc23)CC1 | . | -14.4% | ? | 15.3% | . | .
O=C(Nc1cccc(F)c1)Nc1ccnn1C1CCN(C(=O)c2cscn2)CC1 | 41.3* | 9.6% | ? | -8.9% | 51.2* | i
O=C(NCc1ccccc1Cl)c1cc2c(s1)-c1ccccc1SC2 | . | -25.0%[46.1 µM] | ? | -8.9% | . | -5.9%
CCOc1ccc(CNCc2c(C(=O)O)n(Cc3ccccc3C)c3cc(OC)ccc23)cc1OC | -2.7 | ? | . | -7.9%[7.34 µM] | 4.4 | -11.2%[7.34 µM]
O=C(NCc1nc2ncc(Br)cc2[nH]1)c1ccccc1 | 15.4* | 2.9% | ? | . | 47.8 | .
C#CCCOC(=O)N1C2=NC3=C(C(=O)N(Cc4ccc5c(c4)OCO5)C3=O)C3N(C)c4ccccc4[C@]23C[C@H]1CO (stereo partly drawn) | . | ? | -22.9%[14.2 µM] | . | . | .
O=C(N/N=C\c1ccc(Cl)cc1)c1sccc1-n1cccc1 | 32.5* | -9.5% | ? | -10.7% | 70.3* | .
Cc1ccc(NCC(=O)N/N=C\c2ccc([N+](=O)[O-])o2)cc1 | 0.9 | -29.3% | ? | ? | -5.0 | 11.2µM*
CCOC(=O)c1c(Oc2ccc(OC)cc2)nnc(-c2ccccc2)c1-c1ccccc1 | . | -16.9%[46.1 µM] | -17.5%[46.1 µM] | -10.7% | . | -18.2%
S=C(NCc1ccc(Cl)c(Cl)c1)NCc1ccco1 | -3.5 | -16.8%[46.1 µM] | -19.9%[46.1 µM] | -12.4% | -4.0 | -13.3%
CCN1C(=NCc2cccc(Cl)c2)N[C@@H](c2cccc(C(F)(F)F)c2)C(C(=O)OC)=C1C | . | . | . | ? | . | -15.0%
O=C1/C(=C\c2cccs2)Sc2ccc3ccccc3c21 | 47.6* | ? | ? | 8.2% | 84.3* | -10.0%
Cc1ccc(NC(=O)Nc2ccc3c(c2)OCO3)c(OC(F)F)c1 | 48.4* | -23.8% | -22.1% | -13.3% | 102.7* | -13.7%
SMILES | Cycloheximide cs | LASV entry inh | Marburg entry inh | VACV Venus inh | Shiga inhibitor | Vaccinia mCherry
CCCCCC1=CCC/C1=N\NC(=O)c1ccc2c(c1)OCO2 | 18.6* | . | 5.9%[46.1 µM] | -22.6% | 26.7 | -25.3%
O=C(CSc1nnc(COc2ccccc2)n1-c1ccccc1)c1cccs1 | 34.3* | ? | -21.9% | -24.9% | 67.1 | .
NCCCNc1ccc(Br)cn1 | . | . | . | -13.2% | . | i
COc1ccc(/C=C2/SC(=O)N(CCNC(=O)C3COc4ccccc4O3)C2=O)cc1 (stereo not drawn) | 14.6 | 20.2% | -1.4% | -10.1% | -2.5 | -19.7%
CCc1nn2c(=O)cc(COC(=O)CNC(=O)c3ccccc3)nc2s1 | . | 4.2%[46.1 µM] | . | -5.4% | . | -3.4%
S=C(NCCc1ccccn1)Nc1ccccc1 | 22.1* | . | . | . | 34.1* | .
CCN(Cc1ccccc1)S(=O)(=O)c1ccc(C(=O)N(CCCN(C)C)c2nc3cc(C)cc(C)c3s2)cc1 | . | ? | 10µM* | ? | . | ?
Oc1ccc(-c2nc3ccccc3s2)c(O)c1 | 40.1* | 14.6%[46.1 µM] | ? | -23.3% | 91.9* | -21.2%
